# A selection: hits, their analogues and other compounds. The true share with any hit is near 1.9%.
# sEH act = activators of human soluble epoxide hydrolase. P34913. purified human sEH enzymatic activity, activator screen. activation, % at 2 µM. 91,000 compounds, 0.04% hits. AID 717; in the data active = activation above about 37%
# Target sequence (P34913 whole entry, looked up): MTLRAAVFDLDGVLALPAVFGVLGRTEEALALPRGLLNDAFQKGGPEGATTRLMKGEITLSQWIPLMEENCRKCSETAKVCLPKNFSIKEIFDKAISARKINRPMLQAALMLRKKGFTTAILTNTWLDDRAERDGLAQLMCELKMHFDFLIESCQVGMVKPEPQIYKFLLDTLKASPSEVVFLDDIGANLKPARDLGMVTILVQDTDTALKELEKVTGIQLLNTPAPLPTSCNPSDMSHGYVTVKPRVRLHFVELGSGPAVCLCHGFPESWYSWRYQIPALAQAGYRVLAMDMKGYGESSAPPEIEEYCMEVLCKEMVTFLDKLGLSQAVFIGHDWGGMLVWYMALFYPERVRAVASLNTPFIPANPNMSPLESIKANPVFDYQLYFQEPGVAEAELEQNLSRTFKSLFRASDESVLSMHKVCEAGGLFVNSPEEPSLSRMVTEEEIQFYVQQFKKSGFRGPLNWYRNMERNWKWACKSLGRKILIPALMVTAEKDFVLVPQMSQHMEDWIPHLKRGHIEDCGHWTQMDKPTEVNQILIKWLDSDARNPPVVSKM
# F-actin modifier = modifiers of cytoskeleton assembly; inhibition, % at 2 µM; AID 836; HUVEC TNFa F-actin phalloidin imaging, high content; 91,000 compounds, 0.18% hits;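 active = inhibition above the batch mean plus 3 SD and confirmed as a hit by visual image inspection, cut at about 30% in these data, passing the limit was not always enough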
# sEH inh = soluble epoxide hydrolase (human) inhibition | 91,000 compounds, 0.34% hits | inhibition, % at 2 µM | P34913 | recombinant human sEH enzymatic activity assay; in the data active = inhibition above about 80%
# Measles CPE = protection of cells from measles virus; Measles virus-infected cells, CPE protection, absorbance; protection (pct of control), % at 4 µM; 140,000 compounds, 1.5% hits; in the data active = protection mostly above about 24%, no sharp cut-off; inactive = mostly below about 26%
# Calb biofilm kill = kills Candida albicans biofilms | AID 834 | 85,000 compounds, 0.14% hits | inhibition, % at 6 µM | C. albicans biofilm + clotrimazole, Alamar Blue;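 active = inhibition above 20%; inactive = inhibition below 20%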;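 note: preformed 24 hr biofilms exposed to compound for 48 hr; 0% = biofilm without compound and 100% = blank killed by clotrimazole plus chlorhexidine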
# Numbers without * were called inactive; . = no result given.
SMILES,sEH act,F-actin modifier,sEH inh,Measles CPE,Calb biofilm kill
FC(F)(F)c1cccc(OCCN2CCN(Cc3ccccc3)CC2)c1,.,.,.,5,.
CCOC(=O)N1CCC(NC(=O)CN2C(=O)CSc3ncccc32)CC1,.,.,.,30*,-8
CN(Cc1ccccc1)C(=O)c1ccccc1NC(=O)c1ccccc1,-10,51*,12,28,.
CCOc1ccc(C(=O)NCC(C)CN(C)C)cc1OCC (stereo unspecified),12,5,-8,31*,11
Cc1ccc(C(=O)CC(=O)COc2ccc(Cl)cc2)cc1,.,.,.,18,.
CCN1CCc2c(C#N)c(N3CCCCC3)nc(NCc3ccccc3)c2C1,-1,-1,3,0,5
Cc1cc(C)cc(C(=O)NCC(=O)OCC(=O)N2CCN(S(=O)(=O)c3ccc4ccccc4c3)CC2)c1,.,.,.,24,.
CCCc1ccc(Oc2cc(N3CCOCC3)nc(-c3ccccc3)n2)cc1,-12,-4,14,.,.
CSc1ccccc1NC(=O)Cn1c(-c2cscn2)nc2ccccc21,-8,5,6,96*,7
O=C(CSc1ncn[nH]1)Nc1ccc(S(=O)(=O)N2CCCC2)cc1,-24,19,26,4,-6
Cc1ccc(N2C(=O)CC(NNc3nc4ccccc4s3)C2=O)cc1 (stereo unspecified),.,.,.,48*,.
CC/C(C)=N/NC(=S)NCc1ccco1,.,.,.,8,.
CC(=O)SCCC(=O)N1C(C)CCCC1C(=O)O (stereo unspecified),.,16,.,2,5
O=C(CN(Cc1ccco1)C(=O)CNS(=O)(=O)c1ccc(F)cc1)NCCc1ccccc1,.,.,.,39*,8
COc1ccc(-n2ncc3c(=O)n(CC(=O)Nc4ccc(S(=O)(=O)N5CCOCC5)cc4)cnc32)cc1,.,.,.,60*,.
CCC1(C)N(O)C(C)(C)C(c2ccc(F)cc2)=[N+]1[O-] (stereo unspecified),0,-5,0,11,5
O=c1c2cnn(-c3ccccc3)c2nc(-c2cccs2)n1-c1ccc(Br)cc1,10,.,-9,8,.
Cc1ccc(S(=O)(=O)NCC(=O)N(CC(=O)NCC2CCCO2)Cc2ccccc2)cc1 (stereo unspecified),2,-16,-1,4,20*
CC1CCCC(n2c(=S)[nH]c3ccccc3c2=O)C1C (stereo unspecified),.,-41,.,32*,-9
C=CCN1C(=O)C(C)(C)N(C(C)=O)c2ccccc21,.,.,.,20*,.
CC1(C)CC(=O)c2cnc(NCC3CCCO3)nc2C1 (stereo unspecified),-10,-2,9,30*,8
COc1ccc(/C=C(/NC(=O)/C=C/c2ccccc2)C(=O)N2CCOCC2)cc1,.,.,.,11,.
COc1cc(/C=N/NC(=O)CCc2ccccc2)ccc1O,19,-7,-22,3,.
COc1cc(CNCc2ccccn2)ccc1OCC(=O)NC(C)(C)C,.,.,.,31*,.
O=C(C1CCCO1)N1CCN(C(=S)Nc2ccc(Cl)cc2)CC1 (stereo unspecified),.,.,.,12,.
SMILES,sEH act,F-actin modifier,sEH inh,Measles CPE,Calb biofilm kill
O=C(N[C@@H](Cc1ccccc1)C(=O)NC1CCCCCC1)c1ccco1,-80,-2,80*,5,.
COC(=O)c1cc(Br)c(=O)n(Cc2ccncc2)c1,2,14,-1,25,-1
CC(C)NS(=O)(=O)c1ccc(NC(=S)NC(=O)c2ccc(-c3ccccc3)cc2)cc1,6,-32,-4,44*,.
COC(=O)c1sccc1NC(=O)CN(C)NS(=O)(=O)c1ccc(Cl)cc1,2,17,-1,44*,.
COc1ccc(CN2C(=O)[C@@H]3C(c4ccc(F)cc4)=NO[C@@H]3C2=O)cc1,38*,36,-40,21,6
Cn1cccc1C(=O)C(=O)Nc1ccc(Cl)cc1,12,15,-5,41*,.
Cc1ccc(-c2cc(C(=O)N/N=C\c3cnn(C)c3C)c3ccccc3n2)cc1C,-2,11,3,3,.
O=C(Oc1ccccc1)c1cccc2cccnc12,5,-4,1,48*,3
CC1CCCN(c2ccc([N+](=O)[O-])cc2C(=O)c2ccccc2)C1 (stereo unspecified),.,.,.,10,.
O=C(N/N=C/c1ccc(O)cc1)c1csc2c1CCCC2,.,.,.,9,.
O=C(CN1CCN(c2ccccc2)CC1)Nc1ccccc1C(F)(F)F,-7,.,5,32*,2
Cc1ccc(-c2ccc(/C=N\NC(=O)c3cc4c(ccc5ccccc54)o3)o2)cc1[N+](=O)[O-],-3,-21,4,51*,.
O=C(O)C1CCCN1C(=O)Nc1ccccc1 (stereo unspecified),9,-8,-8,4,2
N#Cc1c(NC(=O)c2ccccc2Cl)n(Cc2ccccc2)c2nc3ccccc3nc12,.,.,.,47*,.
Cc1c(N=C2NC(=O)C(CC(=O)Nc3ccccc3)S2)c(=O)n(-c2ccccc2)n1C (stereo unspecified),-1,0,4,38*,-5
CC(C)CC(c1nnnn1C1CCCC1)N1CCN(c2ccccc2F)CC1 (stereo unspecified),0,-7,2,42*,.
O=C1C(=C2SCCCS2)CC/C1=C\c1ccc(F)cc1,-5,-8,11,44*,.
COc1ccccc1NS(=O)(=O)c1cccc(C(=O)NN)c1,-94,-13,94*,4,4
CCCCOC(=O)Nc1cccc(Cl)c1C,10,.,-12,32,4
O=C(CCSc1ccc(Cl)cc1)NC12CC3CC(CC(C3)C1)C2,-80,-22,81*,1,.
COc1cccc(OCCCCCCN2CCOCC2)c1,11,3,-8,24,6
Cn1c(Cn2c(=O)sc3ccccc32)nnc1SCC(=O)NC1CCCC1,.,.,.,10,9
Cc1ccc(C(=O)NCC(=O)OCC(=O)c2cc(C)n(Cc3ccco3)c2C)cc1,.,.,.,4,.
O=C(NC(Cc1c[nH]c2ccccc12)C(=O)Nc1ccc(F)c([N+](=O)[O-])c1)c1cccs1 (stereo unspecified),.,.,.,35,.
NC(=O)Cn1c2[n+](c3ccccc31)CC(O)CS2 (stereo unspecified),19,-5,-21,4,.
SMILES,sEH act,F-actin modifier,sEH inh,Measles CPE,Calb biofilm kill
Cc1ccc(S(=O)(=O)N(C)C)cc1NC(=O)CCNC(=O)c1ccccc1Cl,.,.,.,54*,.
N#C/C(=C(/O)COC(=O)c1ccc(C#N)cc1)c1nc2ccccc2s1,.,.,.,6,.
N#C/C(=C(/O)CN1CCCCC1)c1nc(-c2ccc(Cl)cc2)cs1,-10,5,10,81*,.
CC(OC(=O)c1cc(-c2cccnc2)nc2ccccc12)C(=O)Nc1ccc2ccccc2c1 (stereo unspecified),.,.,.,12,.
COc1cc(C(=O)Nc2cccc(-c3nncn3C)c2)cc(OC)c1OC,-5,4,9,6,8
CC(=O)c1ccc2c(c1)C1C=CCC1C(c1ccc(S(=O)(=O)N3CCOCC3)cc1)N2 (stereo unspecified),.,.,.,90*,.
O=C(Cc1ccccc1)Nc1nnc(-c2cccs2)s1,-12,-8,10,22,-5
Cc1ccc(NC(=O)C2C(c3ccccc3)C=CC(c3ccccc3)C2C(=O)O)cc1 (stereo unspecified),0,10,2,27*,.

# Source: PubChem (several laboratories)
